The record followed here is the OligoGym collection.
Further: reference of the scale not given here.

The target of one test is KIAA0564. The experiment in a line: pooled miR-30 sensor sort-seq; sequence = guide strand. The conditions noted are these: shRNA.
TAACAACTTAAGTTGGTCCTTG: the sensor-assay potency score (higher = more potent) amounted to 0.426.

For the sequence TTGTGGAGGAGTAACATCTTTT, the sensor-assay potency score (higher = more potent) is -1.09.

Sequence TTTTTTTCTAATGCTGACCTAG came in with a sensor-assay potency score (higher = more potent) of -0.423.

Regarding TCTTTGTAGAACACCAGCCAGT, the sensor-assay potency score (higher = more potent) was -0.952.

TTTTTCTTTGTAGAACACCAGC yielded a sensor-assay potency score (higher = more potent) of -1.28.

With TTTGCCAGAACAATCATCCTAA, the sensor-assay potency score (higher = more potent) stood at 0.448.

ATCAACAGTAACAACACCGCTT: the sensor-assay potency score (higher = more potent) came to 0.22.

The target in a further test is KIAA0664. The test is described as above. The settings on record: shRNA.
Consider AAGTTCTTCTTGAAGGTCGGGC, for which the sensor-assay potency score (higher = more potent) was -0.0493.

Regarding TTGAAGGTCGGGCTGATCTGGT, the sensor-assay potency score (higher = more potent) was -0.0579.

TTGCTCTCGTAGACTCGGGCGA came in with a sensor-assay potency score (higher = more potent) of -0.673.

For TTTCTTCTGCAGCACAGCGAAG, the sensor-assay potency score (higher = more potent) is -1.66.

TTGAGCACGTCCTCCTCGGTGA: the sensor-assay potency score (higher = more potent) was -0.45.

On to TGCATCTTGGTCTCCTCGCTGG, for which the sensor-assay potency score (higher = more potent) was -0.849.

TTCTTCTTGAAGGTCGGGCTGA showed a sensor-assay potency score (higher = more potent) of -0.121.

For the sequence TTTTCTTCTGCAGCACAGCGAA, the sensor-assay potency score (higher = more potent) was -0.902.

TTGGAGACCAGCTCGTCGGCGG: the sensor-assay potency score (higher = more potent) was -0.677.

Consider TACGTCTTGAAGATGTGCTTGG, for which the sensor-assay potency score (higher = more potent) was found to be 0.188.

TTGACGTGCTTGACCACGGGGA gave a sensor-assay potency score (higher = more potent) of -0.0674.

Sequence TTGCACTCGACCGAGGAGCAGA displayed a sensor-assay potency score (higher = more potent) of -0.997.

In the next test the target is KIAA0930. The test is described as above. The settings on record: shRNA.
TTTGTCACTAGCCACCAGCTCC registered a sensor-assay potency score (higher = more potent) of -0.835.

TTCTTGAGCGCCTCGTAGCGGA showed a sensor-assay potency score (higher = more potent) of -0.914.

As to TTCAGCTTCAGCCAGGACCCGA, the sensor-assay potency score (higher = more potent) is -1.04.

As to TTCTCCATGAAGTAGGTGGAGA, the sensor-assay potency score (higher = more potent) is -1.12.

AAGTAGGTGGAGAACATCCAAG displayed a sensor-assay potency score (higher = more potent) of -1.37.

The sequence TCACCTGTAGACACTCGGCTGA gave a sensor-assay potency score (higher = more potent) of -0.216.

Sequence TAAGTGTGCATAGAGAAGGAAG registered a sensor-assay potency score (higher = more potent) of -1.42.

TTGCTGTACTTGTAGAAGCCAA showed a sensor-assay potency score (higher = more potent) of -0.811.

Turning to AAAAGCATGTCGTCCTGCCGGG, the sensor-assay potency score (higher = more potent) is -0.426.

The sequence ATAGAAAAGCATGTCGTCCTGC returned a sensor-assay potency score (higher = more potent) of 0.0437.

TTATGGATGTGAATGTCCCCGC returned a sensor-assay potency score (higher = more potent) of -0.555.

In the case of TTCTTCATCTCAGCGATCCGGT, the sensor-assay potency score (higher = more potent) was -0.0677.

Another test deals with KIAA1217. The description is as above. The settings on record: shRNA.
Take TATTTTGTAGCTCTGGTCTGTG: the sensor-assay potency score (higher = more potent) worked out at 0.157.

As to TACACTTTGAGGAGTGATCTGT, the sensor-assay potency score (higher = more potent) amounted to 0.221.

Consider TGAACTTCCATTCTGTGCCTTG, for which the sensor-assay potency score (higher = more potent) was found to be 0.302.

TTTGCTTGAACTTCCATTCTGT: the sensor-assay potency score (higher = more potent) was found to be 0.925.

As to TTTCCCATTATAGTGATCCAGA, the sensor-assay potency score (higher = more potent) is -1.06.

The sequence TTTTTTTAAATGTAACTCCGAC came in with a sensor-assay potency score (higher = more potent) of -0.293.

With TTTTTGTCTCTCTTGCTCCACT, the sensor-assay potency score (higher = more potent) was -0.52.

Consider TAGTGATCCAGATTTTGCCTTT, for which the sensor-assay potency score (higher = more potent) was -0.121.

As for TTTCTCGATAGACACTGCCCTG, the sensor-assay potency score (higher = more potent) is -1.06.
